Reference: PubChem BioAssay
Active and inactive are the calls of the source.

What was measured:
[1] = small molecules captured by biotinylated probe aFSTL3 – biochemical, small-molecule microarray, fluorescence 635/667, stem cell growth factor project, primary screen (AID 1064); details: higher = more signal;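 also: measures binding of the biotinylated anti-FSTL3 antibody to printed compounds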
[2] = binders from COS7 lysate, DM2A8 probe, primary screen, torsin A project, cell lysate, small-molecule microarray, fluorescence 635/667 (AID 1065); details: higher = more signal, COS7 lysate expressing mutant human TOR1A
[3] = small molecules captured by biotinylated probe aFGF2 – biochemical, small-molecule microarray, fluorescence 635/667, stem cell growth factor project, primary screen (AID 1067); details: higher = more signal;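 also: measures binding of biotinylated aFGF2 protein to printed compounds on slides; z-score merges feature fluorescence and signal-to-noise across triplicate slides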
[4] = small molecules captured by biotinylated probe aFGF10 – biochemical, small-molecule microarray, fluorescence 635/667, stem cell growth factor project, primary screen (AID 1071); details: higher = more signal;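 also: score merges 667 nm spot intensity and signal to noise from triplicate slides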
[5] = molecular target: Neurogenic locus notch homolog protein 2 (Homo sapiens) (UniProt Q04721); assay: small molecules binding Notch2 protein – biochemical, small-molecule microarray, 635 nm fluorescence, stem cell growth factors, primary screen (AID 1073); details: higher = more signal
Chain of Neurogenic locus notch homolog protein 2 (Homo sapiens) (Q04721 whole entry, looked up, canonical isoform): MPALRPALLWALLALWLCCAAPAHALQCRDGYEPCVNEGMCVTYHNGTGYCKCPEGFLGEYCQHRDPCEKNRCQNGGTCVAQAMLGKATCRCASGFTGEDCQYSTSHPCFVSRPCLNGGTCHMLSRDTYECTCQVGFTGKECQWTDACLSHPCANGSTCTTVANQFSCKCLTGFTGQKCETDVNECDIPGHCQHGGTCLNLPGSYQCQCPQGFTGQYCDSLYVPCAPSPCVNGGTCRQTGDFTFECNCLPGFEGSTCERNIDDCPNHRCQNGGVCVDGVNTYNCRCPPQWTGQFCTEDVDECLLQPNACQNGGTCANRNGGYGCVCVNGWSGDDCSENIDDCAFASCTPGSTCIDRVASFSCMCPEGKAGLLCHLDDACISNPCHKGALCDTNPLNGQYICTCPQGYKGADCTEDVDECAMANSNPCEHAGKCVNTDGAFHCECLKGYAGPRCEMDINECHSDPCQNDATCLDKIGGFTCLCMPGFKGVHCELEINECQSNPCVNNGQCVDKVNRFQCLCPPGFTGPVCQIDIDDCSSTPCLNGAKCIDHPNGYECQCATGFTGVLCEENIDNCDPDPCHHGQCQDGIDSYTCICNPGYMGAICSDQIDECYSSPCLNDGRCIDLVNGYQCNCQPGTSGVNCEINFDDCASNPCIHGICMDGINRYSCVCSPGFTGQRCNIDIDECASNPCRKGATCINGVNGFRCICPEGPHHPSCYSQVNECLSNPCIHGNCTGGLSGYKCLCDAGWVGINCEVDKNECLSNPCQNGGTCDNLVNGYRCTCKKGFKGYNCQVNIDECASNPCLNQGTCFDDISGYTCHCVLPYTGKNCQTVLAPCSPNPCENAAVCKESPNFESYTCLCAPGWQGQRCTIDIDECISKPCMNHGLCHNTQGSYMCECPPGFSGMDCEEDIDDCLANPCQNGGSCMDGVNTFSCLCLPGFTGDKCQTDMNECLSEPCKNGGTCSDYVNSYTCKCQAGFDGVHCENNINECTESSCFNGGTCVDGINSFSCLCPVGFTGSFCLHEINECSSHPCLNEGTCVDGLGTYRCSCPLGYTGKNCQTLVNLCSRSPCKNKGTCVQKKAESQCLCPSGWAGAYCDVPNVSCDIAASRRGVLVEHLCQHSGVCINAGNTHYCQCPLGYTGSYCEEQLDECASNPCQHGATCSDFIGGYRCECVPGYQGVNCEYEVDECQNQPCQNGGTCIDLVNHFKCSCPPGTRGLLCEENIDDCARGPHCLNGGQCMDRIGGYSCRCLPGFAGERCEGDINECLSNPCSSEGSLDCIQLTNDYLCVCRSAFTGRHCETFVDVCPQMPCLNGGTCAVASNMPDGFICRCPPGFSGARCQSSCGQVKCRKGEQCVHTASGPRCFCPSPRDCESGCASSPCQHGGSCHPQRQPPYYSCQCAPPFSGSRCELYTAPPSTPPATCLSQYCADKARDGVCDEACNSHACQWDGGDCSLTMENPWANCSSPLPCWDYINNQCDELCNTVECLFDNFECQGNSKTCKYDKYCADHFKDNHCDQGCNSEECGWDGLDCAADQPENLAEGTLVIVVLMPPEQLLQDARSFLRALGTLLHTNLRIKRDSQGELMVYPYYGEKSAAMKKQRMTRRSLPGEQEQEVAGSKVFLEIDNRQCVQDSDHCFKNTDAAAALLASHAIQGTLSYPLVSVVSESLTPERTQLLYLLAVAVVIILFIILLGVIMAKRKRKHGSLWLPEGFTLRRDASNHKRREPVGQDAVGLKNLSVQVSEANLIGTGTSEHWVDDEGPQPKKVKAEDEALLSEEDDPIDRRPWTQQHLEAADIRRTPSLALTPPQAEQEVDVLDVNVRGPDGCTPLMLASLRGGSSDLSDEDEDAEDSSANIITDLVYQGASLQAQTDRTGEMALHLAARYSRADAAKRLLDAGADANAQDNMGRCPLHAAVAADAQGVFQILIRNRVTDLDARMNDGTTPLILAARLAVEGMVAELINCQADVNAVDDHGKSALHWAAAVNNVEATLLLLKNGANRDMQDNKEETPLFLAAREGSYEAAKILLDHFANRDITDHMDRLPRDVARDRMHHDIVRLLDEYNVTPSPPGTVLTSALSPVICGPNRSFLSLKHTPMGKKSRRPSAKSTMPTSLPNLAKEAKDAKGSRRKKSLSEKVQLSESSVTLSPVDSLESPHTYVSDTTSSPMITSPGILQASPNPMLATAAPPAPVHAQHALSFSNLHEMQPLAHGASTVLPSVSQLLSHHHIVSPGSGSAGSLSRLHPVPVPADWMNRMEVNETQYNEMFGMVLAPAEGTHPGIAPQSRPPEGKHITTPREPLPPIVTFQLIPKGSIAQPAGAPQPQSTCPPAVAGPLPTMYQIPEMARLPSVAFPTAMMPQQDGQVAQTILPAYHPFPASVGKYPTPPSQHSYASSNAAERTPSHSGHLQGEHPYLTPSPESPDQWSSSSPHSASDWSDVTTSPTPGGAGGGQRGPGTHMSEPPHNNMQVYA

[6] = molecular target: Pro-neuregulin-1, membrane-bound isoform (Homo sapiens) (UniProt Q02297); assay: small molecules binding neuregulin-1 protein – biochemical, small-molecule microarray, fluorescence 635/667, psychiatric disease protein project, primary screen (AID 1075); details: NRG1 binding, 635 nm fluorescence, higher = more signal;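 also: score combines 667 nm spot fluorescence with signal to noise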
[7] = test system: Neuregulin-1 EGF-like domain; assay: small molecules binding NRG1 EGF domain – biochemical, small-molecule microarray, 635 nm fluorescence, primary screen (AID 1081); details: higher = more signal;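 also: binding of the protein to compounds printed on small-molecule microarray slides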
[8] = FRG1 expression reporter modulators in myotubes – cell-based, C2C12 myotubes, firefly/Renilla luciferase, luminescence, FRG1 inhibition for FSHD, primary screen (AID 1084); details: FRG1 promoter luciferase, higher = more signal, called active from +8 up or from −8 down
[9] = small molecules captured by biotinylated probe aFST – biochemical, small-molecule microarray, fluorescence 635/667, stem cell growth factor project, primary screen (AID 1086); details: higher = more signal;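 also: score merges 667 nm fluorescence with signal-to-noise of each printed compound spot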
[10] = binders of probe aHhip on microarray, primary screen, stem cell growth factor project, biochemical, small-molecule microarray, fluorescence 635/667 (AID 1087); details: higher = more signal;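 also: score merges spot fluorescence at 667nm with spot signal to noise ratio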
[11] = test system: PRMT1 (protein arginine N-methyltransferase 1); assay: small molecules binding arginine methyltransferase PRMT1 – biochemical, small-molecule microarray, 635 nm fluorescence, primary screen (AID 1088); details: higher = more signal;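 also: binding of Prmt1 protein to compounds spotted on small-molecule microarray slides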
[12] = growth effects on S. cerevisiae YJM789 – YJM789 clinical isolate, OD600, 24 h, basal, primary screen (AID 1089); details: higher = more signal, called active from +8 up or from −8 down;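 also: growth of clinical yeast isolate S. cerevisiae YJM 789 seeded 1000 cells per well; test concentration not given here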
[13] = S. pombe growth modifiers, basal conditions – strain 972, OD600, 24 h, no modulator, primary screen (AID 1090);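 also: basal condition with compound alone and no growth modifier present; test concentration not given here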; details: S. pombe 972 growth, higher = more signal, called active from +8 up or from −8 down
[14] = budding yeast growth modifiers under rapamycin – strain BY4716, OD600, 96 h, primary screen (AID 1091); also: test concentration not given here; details: S. cerevisiae BY4716 + rapamycin, higher = more signal, called active from +8 up or from −8 down
[15] = molecular target: Torsin-1A-interacting protein 2 (Homo sapiens) (UniProt Q8NFQ8); assay: small molecules binding lysate-expressed LULL1 – cell lysate, human LULL1 lysate, 635/667 nm fluorescence, primary screen (AID 1092); details: small-molecule microarray, hLULL1 lysate binding, 635 nm fluorescence; higher = more signal;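 also: probe is lysate of COS7 cells overexpressing human LULL1; score merges per-feature 667 nm fluorescence with signal-to-noise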
[16] = optical density change of DRC41 E. coli – strain DRC41, OD650, 24 h, E. coli filamentation project, primary screen (AID 1093);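 also: MC1000 strain lacking acrAB efflux and sulA so SOS filamentation is blocked; test concentration not given here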; details: E. coli DRC41 growth, higher = more signal, called active from +8 up or from −8 down
[17] = probe aLefty2 binding to arrayed compounds – biochemical, biotinylated probe, 635/667 nm fluorescence, primary screen (AID 1094); details: small-molecule microarray, higher = more signal;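 also: score merges spot fluorescence near 667 nm with spot signal-to-noise ratio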
[18] = test system: Noggin (protein binding on small-molecule microarray); assay: small molecules binding Noggin protein – biochemical, 635/667 nm fluorescence, primary screen (AID 1095); details: 635 nm fluorescence, higher = more signal;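 also: score merges 667 nm feature fluorescence with signal to noise over triplicate slides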
[19] = molecular target: Neurogenic locus notch homolog protein 3 (Homo sapiens) (UniProt Q9UM47); assay: small molecules binding NOTCH3 protein – biochemical, 635/667 nm fluorescence, primary screen (AID 1096); details: small-molecule microarray, 635 nm fluorescence, higher = more signal
Chain of Neurogenic locus notch homolog protein 3 (Homo sapiens) (Q9UM47 whole entry, looked up): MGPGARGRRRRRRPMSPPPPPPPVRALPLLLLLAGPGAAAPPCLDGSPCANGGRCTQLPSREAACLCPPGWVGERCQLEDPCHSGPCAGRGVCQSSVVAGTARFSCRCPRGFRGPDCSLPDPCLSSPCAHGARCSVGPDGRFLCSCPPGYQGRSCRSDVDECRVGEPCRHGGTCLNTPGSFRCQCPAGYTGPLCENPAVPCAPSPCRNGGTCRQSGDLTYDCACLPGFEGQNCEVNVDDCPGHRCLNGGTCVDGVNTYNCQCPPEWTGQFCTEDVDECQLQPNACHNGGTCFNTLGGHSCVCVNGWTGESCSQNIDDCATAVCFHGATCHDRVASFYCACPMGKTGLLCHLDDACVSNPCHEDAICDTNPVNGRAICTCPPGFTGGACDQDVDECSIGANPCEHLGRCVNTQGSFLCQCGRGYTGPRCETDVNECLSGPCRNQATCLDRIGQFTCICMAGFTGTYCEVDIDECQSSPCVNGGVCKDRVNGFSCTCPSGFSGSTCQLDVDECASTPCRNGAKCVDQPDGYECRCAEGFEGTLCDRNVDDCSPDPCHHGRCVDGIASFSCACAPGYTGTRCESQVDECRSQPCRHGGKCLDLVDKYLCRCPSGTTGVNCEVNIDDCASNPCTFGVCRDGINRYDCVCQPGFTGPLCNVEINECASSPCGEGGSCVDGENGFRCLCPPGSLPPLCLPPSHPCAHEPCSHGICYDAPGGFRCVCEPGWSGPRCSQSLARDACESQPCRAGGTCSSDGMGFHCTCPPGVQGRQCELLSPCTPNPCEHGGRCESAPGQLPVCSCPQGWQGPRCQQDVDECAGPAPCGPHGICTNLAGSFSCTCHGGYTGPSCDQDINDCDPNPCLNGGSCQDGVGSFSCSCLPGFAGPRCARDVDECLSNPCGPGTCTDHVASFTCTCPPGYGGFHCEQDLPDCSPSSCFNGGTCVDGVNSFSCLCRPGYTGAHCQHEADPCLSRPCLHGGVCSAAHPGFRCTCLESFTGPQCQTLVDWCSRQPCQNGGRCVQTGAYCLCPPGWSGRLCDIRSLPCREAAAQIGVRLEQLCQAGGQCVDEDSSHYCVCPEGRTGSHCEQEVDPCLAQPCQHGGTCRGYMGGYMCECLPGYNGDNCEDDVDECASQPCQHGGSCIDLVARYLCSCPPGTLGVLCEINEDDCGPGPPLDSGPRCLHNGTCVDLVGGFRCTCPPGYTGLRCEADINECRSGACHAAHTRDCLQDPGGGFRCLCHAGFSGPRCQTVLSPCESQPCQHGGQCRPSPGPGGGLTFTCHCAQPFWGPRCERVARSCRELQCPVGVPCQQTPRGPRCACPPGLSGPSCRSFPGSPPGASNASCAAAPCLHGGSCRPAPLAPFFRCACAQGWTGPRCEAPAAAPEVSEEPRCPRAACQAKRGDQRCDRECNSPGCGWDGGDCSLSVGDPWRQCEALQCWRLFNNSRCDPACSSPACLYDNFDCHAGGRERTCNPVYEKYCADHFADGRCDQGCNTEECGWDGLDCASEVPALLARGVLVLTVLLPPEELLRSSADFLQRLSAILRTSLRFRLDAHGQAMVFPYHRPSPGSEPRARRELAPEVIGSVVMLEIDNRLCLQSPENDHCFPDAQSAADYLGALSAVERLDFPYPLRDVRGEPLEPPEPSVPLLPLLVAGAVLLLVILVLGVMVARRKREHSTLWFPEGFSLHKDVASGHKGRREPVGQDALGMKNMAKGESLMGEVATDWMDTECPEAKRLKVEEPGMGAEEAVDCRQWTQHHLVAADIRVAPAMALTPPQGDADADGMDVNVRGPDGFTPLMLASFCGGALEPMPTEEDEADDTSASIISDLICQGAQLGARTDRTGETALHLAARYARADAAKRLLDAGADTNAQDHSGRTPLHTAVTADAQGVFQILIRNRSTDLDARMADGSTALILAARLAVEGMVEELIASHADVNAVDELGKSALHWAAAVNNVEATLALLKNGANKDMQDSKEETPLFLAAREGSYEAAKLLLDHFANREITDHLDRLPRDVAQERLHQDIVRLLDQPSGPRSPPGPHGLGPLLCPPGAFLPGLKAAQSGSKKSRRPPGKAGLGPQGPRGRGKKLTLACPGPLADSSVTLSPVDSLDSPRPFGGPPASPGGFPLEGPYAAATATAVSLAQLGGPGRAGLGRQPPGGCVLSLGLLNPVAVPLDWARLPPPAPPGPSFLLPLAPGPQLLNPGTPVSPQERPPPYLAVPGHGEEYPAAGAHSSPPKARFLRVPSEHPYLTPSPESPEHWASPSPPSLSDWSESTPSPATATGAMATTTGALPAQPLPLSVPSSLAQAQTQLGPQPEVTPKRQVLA

[20] = probe aEGFR binding to arrayed compounds – biochemical, biotinylated probe, 635/667 nm fluorescence, primary screen (AID 1097); details: small-molecule microarray, higher = more signal;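 also: probe is a biotinylated anti-EGFR antibody binding compounds printed on slides; score combines fluorescence near 667 nm and signal to noise of each spot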

Structure (SMILES)	composite z-score [1]	composite z-score [2]	composite z-score [3]	composite z-score [4]	composite z-score [5]	composite z-score [6]	composite z-score [7]	z-score [8]	composite z-score [9]	composite z-score [10]	composite z-score [11]	z-score [12]	z-score [13]	z-score [14]	composite z-score [15]	z-score [16]	composite z-score [17]	composite z-score [18]	composite z-score [19]	composite z-score [20]
CCCNC(=O)[C@@]1(C)c2ccccc2C(=O)N(Cc2ccc(OC(F)(F)F)cc2)[C@H]1c1ccc(CO)cc1	0.29	-0.0811	0.015	-0.387	-0.321	1.2	1.3	-3.98 (inactive)	-0.337	0.28	0.294	-0.446 (inactive)	0.242 (inactive)	-0.548 (inactive)	-0.416	0.922 (inactive)	0.0241	-0.432	0.13	-0.18
COc1ccccc1CN1C(=O)c2ccccc2[C@](Cc2ccccc2I)(C(=O)NCc2ccccc2)[C@@H]1c1ccc(CO)cc1	0.317	1.33	-0.0614	0.197	0.106	0.923	0.535	-1.13 (inactive)	0.182	0.154	1.02	-0.295 (inactive)	-0.127 (inactive)	-0.694 (inactive)	2.22	0.106 (inactive)	0.0023	-0.373	-0.418	-0.0432
O=C1O[C@@H](c2ccccc2)[C@@H](c2ccccc2)N2[C@@H](c3ccc(O)cc3)[C@]3(C(=O)Nc4ccc(C#CCCO)cc43)[C@@H](C(=O)O)[C@H]12	3.16	0.489	0.548	0.306	0.725	1.91	1.07	-0.55 (inactive)	2.44	1.69	1.57	0.414 (inactive)	-0.571 (inactive)	-0.265 (inactive)	2.79	0.7 (inactive)	1.55	-0.222	0.314	1.07
CO[C@H]1O[C@H](CO)[C@@H](OC(=O)Nc2ccc3c(c2)OCO3)[C@H](OC(=O)Nc2ccc3c(c2)OCO3)[C@H]1OC(=O)Nc1ccc2c(c1)OCO2	0.0472	-0.235	0.0575	0.844	1.39	1.83	1.25	6.05 (inactive)	0.634	-0.0296	1.54	1.68 (inactive)	0.861 (inactive)	3.19 (inactive)	3.5	0.922 (inactive)	0.151	0.816	1.03	-0.0455
O=C1c2ccccc2[C@](Cc2ccccc2I)(C(=O)O)[C@H](c2ccc(CO)cc2)N1Cc1ccccc1C(F)(F)F	-0.897	0.17	-0.21	-0.278	0.304	1.62	1.26	-0.524 (inactive)	-0.0423	-0.312	1.12	0.817 (inactive)	0.0662 (inactive)	0.0262 (inactive)	3.14	-0.255 (inactive)	-0.243	0.033	0.263	-0.379
[N-]=[N+]=NCc1ccccc1[C@@H]1OC(c2ccc(OCCCO)cc2)=N[C@]1(Cc1ccccc1)C(=O)O	0.221	0.163	0.0909	1.04	0.526	1.57	1.25	2.29 (inactive)	0.461	-0.0581	1.54	0.452 (inactive)	-1.11 (inactive)	-0.486 (inactive)	3.2	0.652 (inactive)	0.0769	-0.0061	0.315	0.271
Cc1ccc(C(C)CC(O)C2C=CC3C(=O)NC(=O)C3N2Nc2ccccn2)o1 (stereo not given)	-0.0428	0.573	-0.0951	0.174	-0.0116	0.753	0.845	0.327 (inactive)	0.0821	-0.249	1.09	0.633 (inactive)	0.0293 (inactive)	0.124 (inactive)	1.94	0.504 (inactive)	-0.0225	0.312	-0.233	-0.0302
Cc1ccc(S[C@]2(C(=O)NCC(C)C)CC(=O)N(Cc3ccccc3)[C@@H]2c2ccc(CO)cc2)cc1	0.148	-0.674	-0.076	0.146	-0.967	-0.431	0.221	-3.05 (inactive)	0.161	-0.226	0.744	-1.14 (inactive)	-1.14 (inactive)	-0.256 (inactive)	1.86	-0.579 (inactive)	0.189	-0.779	-0.331	-0.236
Cc1ccc(S[C@]2(C(=O)NCCCN(C)C)CC(=O)N(C(C)C)[C@@H]2c2ccc(CO)cc2I)cc1	0.052	-0.54	-0.0954	-0.238	-0.373	0.994	0.861	-0.312 (inactive)	-0.152	-0.354	1.05	-1.25 (inactive)	-2.91 (inactive)	-1.13 (inactive)	2.88	0.0601 (inactive)	-0.0654	-0.521	-0.0055	-0.142
O=c1cccc(-c2cccc3ccccc23)o1	0.745	-0.378	-0.0316	-0.413	-0.0766	-0.159	0.75	3.63 (inactive)	0.0143	0.0053	-0.106	-5.22 (inactive)	-13.3 (active)	4.08 (inactive)	0.877	1.48 (inactive)	0.303	-0.364	-0.107	-0.2
